Among the data in ChEMBL document CHEMBL3988442, “University of Dundee, Small-Polar-MMV Screening Library” (2021) are Percent Effect values, retold here.

For some of these results: Results with a measured potency or affinity are listed apart.

What all share (parameters): scale not given: direction of the effect not stated beside the values
Test [1] concerns the target Protein translocase subunit SecA (Escherichia coli (strain K12)) (UniProt P10408). Description: Assay to Identify E. coli SecA ATPase Inhibitors. The test is classed as functional. Particulars: 30 µM.
Test [2] addresses T1, Ubiquitin-activating enzyme e1, putative (Leishmania donovani (strain BPK282A1)) (UniProt E9BSI1).
T1 sequence (whole entry): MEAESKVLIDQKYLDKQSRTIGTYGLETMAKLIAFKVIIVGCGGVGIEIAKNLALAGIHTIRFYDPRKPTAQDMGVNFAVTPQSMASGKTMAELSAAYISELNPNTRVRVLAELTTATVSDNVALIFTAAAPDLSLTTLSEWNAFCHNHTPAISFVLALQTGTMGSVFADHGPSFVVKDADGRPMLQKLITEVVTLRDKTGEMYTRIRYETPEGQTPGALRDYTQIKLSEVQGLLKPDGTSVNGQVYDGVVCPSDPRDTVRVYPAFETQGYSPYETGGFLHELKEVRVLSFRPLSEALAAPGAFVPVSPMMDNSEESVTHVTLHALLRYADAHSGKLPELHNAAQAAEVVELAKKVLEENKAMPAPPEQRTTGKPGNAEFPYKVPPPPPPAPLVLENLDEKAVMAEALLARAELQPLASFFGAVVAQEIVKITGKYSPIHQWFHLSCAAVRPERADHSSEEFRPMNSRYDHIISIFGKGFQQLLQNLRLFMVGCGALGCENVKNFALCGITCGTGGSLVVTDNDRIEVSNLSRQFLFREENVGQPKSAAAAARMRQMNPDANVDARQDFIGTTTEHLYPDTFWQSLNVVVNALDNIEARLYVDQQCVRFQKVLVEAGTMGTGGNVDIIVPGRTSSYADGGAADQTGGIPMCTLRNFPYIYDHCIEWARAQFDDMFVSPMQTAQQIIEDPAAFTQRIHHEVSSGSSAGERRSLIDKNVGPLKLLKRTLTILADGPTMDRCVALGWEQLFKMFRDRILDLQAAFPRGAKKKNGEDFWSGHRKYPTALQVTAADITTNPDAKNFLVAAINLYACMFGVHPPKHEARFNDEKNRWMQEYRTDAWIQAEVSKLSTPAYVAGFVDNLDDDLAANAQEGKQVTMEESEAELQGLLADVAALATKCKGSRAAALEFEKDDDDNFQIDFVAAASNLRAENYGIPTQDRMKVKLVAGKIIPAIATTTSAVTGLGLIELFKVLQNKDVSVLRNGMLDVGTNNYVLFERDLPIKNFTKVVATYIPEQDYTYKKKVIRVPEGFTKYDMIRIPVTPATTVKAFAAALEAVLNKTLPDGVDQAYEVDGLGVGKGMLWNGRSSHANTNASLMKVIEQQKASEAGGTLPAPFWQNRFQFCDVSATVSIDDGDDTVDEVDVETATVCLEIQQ
As to the kind of experiment: Leishmania donovani Ubiquitin Activating Enzyme (LdE1). Type of test: functional. The settings on record: 30 µM.

Test [3] deals with AMP-activated protein kinase, AMPK (Homo sapiens) (UniProt P54646+O43741+P54619+Q9UGJ0+Q9Y478+Q13131+Q9UGI9). Description: AMP-dependent Kinase enzyme assay. An in vitro enzyme assay that detects ADP turnover that is directly proportional to AMPK activity. This uses naive AMPK that is activated during the assay with MK-8722. Type of test: functional. The settings on record: 30 µM.

Test [4] deals with Sialic acid-binding Ig-like lectin 9 (Homo sapiens) (UniProt Q9Y336). As to the kind of experiment: Hs-Siglec9 ALPHAscreen SOP 20170721. The settings on record: 10 µM. (Alpha assays give light when donor and acceptor beads are brought close together.)
The subject of another test is Trypanosoma cruzi. Description: Trypanosoma cruzi phosphomannomutase and mannose-1-phosphate guanylyltransferase assay. The test is classed as functional. Particulars: 10 µM.
Test [5] concerns the target T2, Arginase-2, mitochondrial (Homo sapiens) (UniProt P78540).
T2 sequence (whole entry): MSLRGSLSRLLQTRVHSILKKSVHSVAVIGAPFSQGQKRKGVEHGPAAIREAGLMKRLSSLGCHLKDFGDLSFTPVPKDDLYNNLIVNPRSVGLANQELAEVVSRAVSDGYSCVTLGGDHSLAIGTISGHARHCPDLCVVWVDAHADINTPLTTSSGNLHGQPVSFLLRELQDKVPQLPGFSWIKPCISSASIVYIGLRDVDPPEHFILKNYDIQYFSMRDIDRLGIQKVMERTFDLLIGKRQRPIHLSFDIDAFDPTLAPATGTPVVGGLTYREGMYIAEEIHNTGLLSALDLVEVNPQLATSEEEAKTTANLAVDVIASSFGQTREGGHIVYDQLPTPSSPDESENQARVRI
Description: in vitro enzyme assay to detect the production of urea directly proportional to the activity of Arginase II. Also: in the data most compounds retested in dose-response had high values. Type of test: functional. The settings on record: 33.3 µM.

Test [6] has as its target T3, Proteasome subunit beta (Trypanosoma cruzi) (UniProt O96673).
T3 sequence (whole entry): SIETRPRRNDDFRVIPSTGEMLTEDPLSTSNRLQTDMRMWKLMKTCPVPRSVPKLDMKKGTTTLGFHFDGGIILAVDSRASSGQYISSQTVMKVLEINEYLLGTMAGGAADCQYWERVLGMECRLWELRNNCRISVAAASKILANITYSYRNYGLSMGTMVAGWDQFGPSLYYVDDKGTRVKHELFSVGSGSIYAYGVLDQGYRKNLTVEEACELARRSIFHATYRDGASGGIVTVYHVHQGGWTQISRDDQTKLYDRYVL
As to the kind of experiment: Trypanosoma cruzi proteasome chymotrypsin-like activity (TcProtChymo) assay. Also: in the data most compounds retested in dose-response had high values. Type of test: functional. The settings on record: 9.37 µM.

The species entered for a further test is Homo sapiens. As to the kind of experiment: To identify inhibition of the IFN signalling (Jak-Stat) pathway via expression of an eGFP reporter gene under the control of an IFN-stimulated response element (ISRE) containing MxA promoter. Type of test: functional. The settings on record: 30 µM. For orientation: A reporter such as luciferase makes a cellular process visible.

The target in test [7] is T4, Tyrosyl-tRNA synthetase, putative (Trypanosoma cruzi (strain CL Brener)) (UniProt Q4DSP6).
T4 sequence (whole entry): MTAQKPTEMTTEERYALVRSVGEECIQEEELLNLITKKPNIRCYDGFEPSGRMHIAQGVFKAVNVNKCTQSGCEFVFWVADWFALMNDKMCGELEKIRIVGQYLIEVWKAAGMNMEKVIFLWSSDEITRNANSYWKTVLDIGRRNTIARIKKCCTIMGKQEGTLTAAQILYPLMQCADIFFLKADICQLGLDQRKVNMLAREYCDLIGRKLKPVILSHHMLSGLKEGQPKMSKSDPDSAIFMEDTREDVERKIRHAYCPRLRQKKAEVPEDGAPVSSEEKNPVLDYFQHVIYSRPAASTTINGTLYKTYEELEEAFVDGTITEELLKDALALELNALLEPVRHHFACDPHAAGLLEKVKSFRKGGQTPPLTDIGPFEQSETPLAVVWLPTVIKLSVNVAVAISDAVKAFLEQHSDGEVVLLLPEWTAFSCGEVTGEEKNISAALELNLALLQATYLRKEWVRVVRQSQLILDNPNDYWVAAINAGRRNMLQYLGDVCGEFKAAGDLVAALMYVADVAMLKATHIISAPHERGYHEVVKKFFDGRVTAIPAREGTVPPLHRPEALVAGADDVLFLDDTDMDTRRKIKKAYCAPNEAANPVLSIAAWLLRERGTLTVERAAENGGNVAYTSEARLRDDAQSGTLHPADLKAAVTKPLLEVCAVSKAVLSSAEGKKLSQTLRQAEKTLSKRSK
As to the kind of experiment: Trypanosoma cruzi tyrosyl tRNA synthetase (TcYRS) _High Tyrosine SOP. Also: in the data most compounds retested in dose-response had high values. Type of test: functional. Particulars: 30 µM.

Test [8] deals with T4, Tyrosyl-tRNA synthetase, putative (Trypanosoma cruzi (strain CL Brener)). Description: Trypanosoma cruzi tyrosyl tRNA synthetase (TcYRS) SOP. Type of test: functional. Particulars: 30 µM.
Test [9] deals with Chromo domain-containing protein 1 (Saccharomyces cerevisiae (strain ATCC 204508 / S288c) (Baker's yeast)) (UniProt P32657). As to the kind of experiment: ScCHD-1 Enzyme Inhibition Assay. Also: in the data most compounds retested in dose-response had high values. Type of test: functional. The settings on record: 30 µM.
Sequence of Chromo domain-containing protein 1 (Saccharomyces cerevisiae (strain ATCC 204508 / S288c) (Baker's yeast)) (P32657 whole entry, the tested form may be a part): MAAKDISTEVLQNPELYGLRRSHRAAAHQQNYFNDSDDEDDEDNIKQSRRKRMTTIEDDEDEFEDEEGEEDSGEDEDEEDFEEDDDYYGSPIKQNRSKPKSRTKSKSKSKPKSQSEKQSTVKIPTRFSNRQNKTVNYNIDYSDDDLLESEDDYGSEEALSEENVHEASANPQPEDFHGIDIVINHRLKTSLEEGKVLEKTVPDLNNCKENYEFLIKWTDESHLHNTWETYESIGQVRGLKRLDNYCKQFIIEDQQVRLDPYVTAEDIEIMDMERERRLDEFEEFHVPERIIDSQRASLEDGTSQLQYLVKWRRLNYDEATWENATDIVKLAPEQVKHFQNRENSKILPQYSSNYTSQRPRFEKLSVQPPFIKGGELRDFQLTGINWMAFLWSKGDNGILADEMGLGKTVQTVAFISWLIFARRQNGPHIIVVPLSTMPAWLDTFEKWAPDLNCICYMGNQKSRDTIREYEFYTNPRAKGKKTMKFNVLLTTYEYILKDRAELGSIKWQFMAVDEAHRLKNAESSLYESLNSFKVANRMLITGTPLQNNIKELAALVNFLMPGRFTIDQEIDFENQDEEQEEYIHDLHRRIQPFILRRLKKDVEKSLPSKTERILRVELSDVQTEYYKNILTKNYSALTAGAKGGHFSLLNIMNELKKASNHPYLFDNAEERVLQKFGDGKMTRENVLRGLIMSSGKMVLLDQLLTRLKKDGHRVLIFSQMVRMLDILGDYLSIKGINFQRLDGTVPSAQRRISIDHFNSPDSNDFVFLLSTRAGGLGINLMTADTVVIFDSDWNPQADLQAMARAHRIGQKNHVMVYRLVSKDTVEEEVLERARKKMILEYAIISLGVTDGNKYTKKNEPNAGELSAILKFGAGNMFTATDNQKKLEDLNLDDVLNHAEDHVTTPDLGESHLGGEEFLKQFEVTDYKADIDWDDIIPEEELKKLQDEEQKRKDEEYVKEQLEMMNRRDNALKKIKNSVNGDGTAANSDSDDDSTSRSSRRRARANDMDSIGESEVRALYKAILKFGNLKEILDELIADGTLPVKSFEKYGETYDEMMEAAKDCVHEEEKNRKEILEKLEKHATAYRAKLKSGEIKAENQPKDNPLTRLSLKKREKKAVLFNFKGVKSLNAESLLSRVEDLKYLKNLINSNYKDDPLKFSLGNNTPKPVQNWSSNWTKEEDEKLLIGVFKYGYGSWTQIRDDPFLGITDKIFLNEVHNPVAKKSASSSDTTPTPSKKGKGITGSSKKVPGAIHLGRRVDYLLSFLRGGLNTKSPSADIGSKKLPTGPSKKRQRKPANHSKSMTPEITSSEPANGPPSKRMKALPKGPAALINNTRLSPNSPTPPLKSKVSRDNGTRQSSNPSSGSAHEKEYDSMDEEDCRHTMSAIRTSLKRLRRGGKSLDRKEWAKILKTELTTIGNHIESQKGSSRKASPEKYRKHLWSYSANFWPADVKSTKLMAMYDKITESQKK

Sequence of Sialic acid-binding Ig-like lectin 9 (Homo sapiens) (Q9Y336 whole entry): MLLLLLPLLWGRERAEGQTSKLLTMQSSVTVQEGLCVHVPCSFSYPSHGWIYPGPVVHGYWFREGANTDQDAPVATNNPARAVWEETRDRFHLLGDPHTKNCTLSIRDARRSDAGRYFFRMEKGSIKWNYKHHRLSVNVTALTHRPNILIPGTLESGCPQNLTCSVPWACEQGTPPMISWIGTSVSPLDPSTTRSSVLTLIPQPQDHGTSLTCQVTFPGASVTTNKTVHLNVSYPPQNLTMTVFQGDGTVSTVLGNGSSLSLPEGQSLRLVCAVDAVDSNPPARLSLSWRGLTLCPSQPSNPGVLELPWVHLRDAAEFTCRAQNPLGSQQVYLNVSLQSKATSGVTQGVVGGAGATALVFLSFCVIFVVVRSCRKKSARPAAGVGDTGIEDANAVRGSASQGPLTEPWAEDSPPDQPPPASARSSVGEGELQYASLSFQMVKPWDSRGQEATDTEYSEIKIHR
Sequence of Protein translocase subunit SecA (Escherichia coli (strain K12)) (P10408 whole entry): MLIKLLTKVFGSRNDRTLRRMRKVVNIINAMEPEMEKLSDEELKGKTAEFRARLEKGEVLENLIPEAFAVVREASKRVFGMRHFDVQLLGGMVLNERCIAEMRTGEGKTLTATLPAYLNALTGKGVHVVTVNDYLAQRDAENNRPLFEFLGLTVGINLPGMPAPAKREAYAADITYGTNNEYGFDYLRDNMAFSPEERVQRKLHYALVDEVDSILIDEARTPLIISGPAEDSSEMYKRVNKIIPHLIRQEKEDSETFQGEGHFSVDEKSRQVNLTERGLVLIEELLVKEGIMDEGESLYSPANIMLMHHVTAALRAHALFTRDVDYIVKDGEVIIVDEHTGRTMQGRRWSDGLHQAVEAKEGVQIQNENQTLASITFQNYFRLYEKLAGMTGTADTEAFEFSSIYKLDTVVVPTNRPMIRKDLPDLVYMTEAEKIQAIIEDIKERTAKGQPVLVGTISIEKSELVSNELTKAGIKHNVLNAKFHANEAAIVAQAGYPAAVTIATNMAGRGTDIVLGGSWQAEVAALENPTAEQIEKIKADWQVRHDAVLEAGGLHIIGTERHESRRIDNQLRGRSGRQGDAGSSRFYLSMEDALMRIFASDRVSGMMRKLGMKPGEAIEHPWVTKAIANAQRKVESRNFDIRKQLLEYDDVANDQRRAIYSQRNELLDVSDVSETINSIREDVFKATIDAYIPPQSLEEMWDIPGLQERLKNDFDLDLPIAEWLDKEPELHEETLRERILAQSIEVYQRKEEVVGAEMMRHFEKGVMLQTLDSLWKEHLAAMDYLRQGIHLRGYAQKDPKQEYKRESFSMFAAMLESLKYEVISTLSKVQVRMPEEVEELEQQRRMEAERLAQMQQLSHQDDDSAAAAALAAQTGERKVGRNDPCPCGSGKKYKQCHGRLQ

As for `CCc1nnc(CNCC2CCN(CC(O)c3ccccc3)CC2)o1` (stereo unspecified), the Percent Effect in [1] is -4.81%; in test [2] it was 19%; in test [3], -3.87%; in test [4] it was -2.88%; in the test on Trypanosoma cruzi, -2.15%; in [5], -7.1%. For the same molecule, the Percent Effect in [6] is 11.5%; in the test filed under Homo sapiens, 14%; in [7], -2.08%; in test [8], 12.7%; in test [9], -30.3%.
On to `Cc1csc(N2CCN(C(=O)CCc3nccs3)CC2)n1`, for which the Percent Effect was -6.78% in [1]; 8.11% in [2]; -8.38% in test [3]; 7.91% in [4]; 3.11% with Trypanosoma cruzi; -17.2% in [5]. Further, the Percent Effect in [6] is 5.59%; in the test listed under Homo sapiens, 11.7%; in test [7], 12.3%; in [8], 28.4%; in [9], -11.1%.
Turning to `Cc1nc(C2CCCN2C(=O)c2cnns2)no1` (stereo unspecified), the Percent Effect in test [1] was -3.1%; in [2], 13.2%; in [3] it was 3.2%; in test [4] it was 4.23%; with Trypanosoma cruzi, -0.564%; in test [5], 9.96%. Besides, the Percent Effect is 12.9% in test [6]; 3.69% in the test filed under Homo sapiens; 5.39% in test [7]; 17.1% in [8]; -6.62% in test [9].
`Cn1c(CN2CCCC2)nnc1C1CCCN(C(=O)C2CCOCC2)C1` (stereo unspecified): the Percent Effect in test [1] was -3.02%; in test [2], 5.41%; in test [3], -5.63%; in test [4], 28.6%; in the test with Trypanosoma cruzi, 5.99%; in test [5], 22.9%. Moreover, the Percent Effect in test [6] is 8.1%; in the test listed under Homo sapiens, 6.46%; in [7] it was 4.76%; in test [8], 4.88%; in [9], -11.7%.
Take `CC(=O)N1CCO[C@@H]2CN(C(=O)c3cc(C)oc3C)CC[C@@H]2C1`: the Percent Effect in test [1] was -6.41%; in [2], 10.8%; in [3] it was -31.2%; in [4] it was -10.6%; with Trypanosoma cruzi, -1.07%; in [5] it was 0.319%. Moreover, the Percent Effect was 7.75% in test [6]; 19.1% in the test filed under Homo sapiens; 0% in [7]; 0% in test [8]; -3.96% in test [9].
`CN(Cc1ccco1)C[C@H]1OC[C@@H]2CCN(Cc3cccnc3)C[C@@H]21`: the Percent Effect in test [1] is -2.62%; in [2] it was 10.7%; in [3] it was 0.611%; in test [4], -1.35%; in the test on Trypanosoma cruzi it was 0.772%; in test [5], -51.1%. Further, the Percent Effect in test [6] was 8.55%; in the test listed under Homo sapiens it was 1.18%; in [7], 0%; in test [8], 10%; in test [9], -2.25%.
On to `CC(C)CNC(=O)NC(=O)CNc1ccccc1SCC(C)C#N` (stereo unspecified), for which the Percent Effect in test [1] is -5.8%; in test [2] it was 11%; in test [3] it was 6%; in test [4], 16.8%; in the test on Trypanosoma cruzi, 1.37%; in test [5] it was 6.82%. The Percent Effect is 9.41% in [6]; 11.3% in the test listed under Homo sapiens; 0% in [7]; 12.5% in [8]; -5.23% in [9].
As to `Cc1cccn2c(=O)cc(CN3CCCCC3Cn3cncn3)nc12` (stereo unspecified), the Percent Effect in [1] is -9.82%; in test [2], -2.7%; in test [3], -1.37%; in test [4] it was -1.48%; in the test on Trypanosoma cruzi, -4.2%; in [5], -1.74%. In addition, the Percent Effect in [6] was 9.53%; in the test filed under Homo sapiens, -10.4%; in test [7], -1.07%; in [8], -6.17%; in [9], -6.48%.
For the molecule `CCOCCCn1c(NC(=O)c2ccc(C)nc2)nc2ccccc21`, the Percent Effect in [1] is -10.1%; in test [2] it was 7.79%; in test [3], 10.5%; in [4], 3.52%; with Trypanosoma cruzi, 2.25%; in [5] it was 0%. For the same molecule, the Percent Effect is 4.56% in test [6]; -7.49% in the test filed under Homo sapiens; 4.85% in test [7]; 14.6% in test [8]; 0.139% in test [9].
As for `Cc1ncc(CNC(=O)c2nn(C)c3c2CS(=O)(=O)CC3)s1`, the Percent Effect in test [1] was -3.9%; in test [2], 9.33%; in test [3], 3.53%; in [4], 5.84%; in the test on Trypanosoma cruzi it was 3.73%; in [5], -6.16%. Besides, the Percent Effect in [6] is 13.3%; in the test listed under Homo sapiens, 4.95%; in test [7] it was 9.52%; in test [8], 12.8%; in test [9], -9.87%.
For `Cc1nccnc1N1CC[C@@H](NC(=O)c2cnccn2)[C@H](O)C1`, the Percent Effect in test [1] is -5.54%; in [2], 13.5%; in test [3] it was -3.54%; in test [4], 17.2%; with Trypanosoma cruzi, 7.53%; in test [5] it was 2.86%. Also, the Percent Effect is 3.62% in test [6]; 2.71% in the test listed under Homo sapiens; 2.65% in test [7]; 14.6% in [8]; -0.902% in test [9].
